Common to all, as to assay: DAPPL (digital affinity profiling via proximity ligation, sequencing); 10 mM Tris-HCl pH 7.5, 50 mM NaCl, 1 mM DTT, 4% glycerol, room temperature, 30 min; GST-TFs on glutathione beads, 16-mer random dsDNA library, 0.1% formaldehyde crosslink after washing; high values mean tight binding
One assay addresses T1, FLI1 (Homo sapiens, UniProt Q01543 1-452).
T1 sequence: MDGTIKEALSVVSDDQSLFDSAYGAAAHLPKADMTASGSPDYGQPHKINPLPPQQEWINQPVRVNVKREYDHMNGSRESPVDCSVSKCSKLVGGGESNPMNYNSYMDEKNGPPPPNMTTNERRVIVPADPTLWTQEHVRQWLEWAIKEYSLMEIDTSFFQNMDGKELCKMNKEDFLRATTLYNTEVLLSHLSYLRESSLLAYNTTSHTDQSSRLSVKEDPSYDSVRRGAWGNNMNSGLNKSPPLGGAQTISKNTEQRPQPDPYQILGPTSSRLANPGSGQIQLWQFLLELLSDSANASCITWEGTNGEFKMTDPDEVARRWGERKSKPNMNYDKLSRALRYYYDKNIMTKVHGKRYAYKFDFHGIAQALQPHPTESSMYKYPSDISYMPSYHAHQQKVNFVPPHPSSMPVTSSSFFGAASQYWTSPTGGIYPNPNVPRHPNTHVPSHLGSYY
The note with it: protein: recombinant; tags: N-terminal GST; dsDNA, one strand shown. A digest of the protocol: (§1)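 Pools were built from human transcription factors expressed in yeast as GST fusions, captured on glutathione beads and DNA-barcoded, along with a tag-only sample. Incubation with 200 nmole of a 16-mer random double-stranded DNA library lasted 30 min at room temperature in Tris/NaCl/DTT/glycerol buffer, and was followed by washing, 0.1% formaldehyde crosslinking, proximity ligation, PCR amplification and Illumina NextSeq500 sequencing. Binding signal is the quotient of each hexamer's read frequency for a factor and its frequency for the tag-only sample.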

A further assay has as its target T2, ELK1 (Homo sapiens, UniProt P19419 1-428).
T2 sequence: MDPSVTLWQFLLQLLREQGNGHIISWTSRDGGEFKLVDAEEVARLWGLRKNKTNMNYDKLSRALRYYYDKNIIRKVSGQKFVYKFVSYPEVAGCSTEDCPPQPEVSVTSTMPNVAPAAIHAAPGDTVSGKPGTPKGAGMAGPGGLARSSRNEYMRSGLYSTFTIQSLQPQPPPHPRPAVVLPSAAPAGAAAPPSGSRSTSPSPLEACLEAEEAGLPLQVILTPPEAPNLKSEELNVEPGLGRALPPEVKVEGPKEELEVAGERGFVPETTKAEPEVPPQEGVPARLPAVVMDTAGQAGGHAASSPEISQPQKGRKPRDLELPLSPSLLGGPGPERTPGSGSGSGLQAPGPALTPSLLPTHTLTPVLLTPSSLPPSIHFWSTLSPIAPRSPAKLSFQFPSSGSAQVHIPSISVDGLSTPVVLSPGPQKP
As to conditions: protein: recombinant; tags: N-terminal GST; dsDNA, one strand shown. The method, boiled down: as §1

In a further assay the target is T3, GABPA (Homo sapiens, UniProt Q06546 1-454).
T3 sequence: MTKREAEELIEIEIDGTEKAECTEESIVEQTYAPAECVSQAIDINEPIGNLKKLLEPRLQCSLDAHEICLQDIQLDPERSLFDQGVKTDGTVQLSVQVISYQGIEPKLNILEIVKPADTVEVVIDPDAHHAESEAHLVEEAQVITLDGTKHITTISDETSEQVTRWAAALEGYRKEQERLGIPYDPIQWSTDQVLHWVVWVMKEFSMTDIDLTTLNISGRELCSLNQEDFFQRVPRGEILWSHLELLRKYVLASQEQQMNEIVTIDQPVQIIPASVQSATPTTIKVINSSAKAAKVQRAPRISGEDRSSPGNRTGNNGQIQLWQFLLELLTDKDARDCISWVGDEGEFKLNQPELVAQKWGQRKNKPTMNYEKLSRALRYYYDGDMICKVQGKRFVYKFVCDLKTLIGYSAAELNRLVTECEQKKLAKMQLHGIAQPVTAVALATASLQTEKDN
The note with it: protein: recombinant; tags: N-terminal GST; dsDNA, one strand shown. The method, boiled down:
as §1

For the next assay, the target named is T4, ERG (Homo sapiens, UniProt P11308 1-479).
T4 sequence: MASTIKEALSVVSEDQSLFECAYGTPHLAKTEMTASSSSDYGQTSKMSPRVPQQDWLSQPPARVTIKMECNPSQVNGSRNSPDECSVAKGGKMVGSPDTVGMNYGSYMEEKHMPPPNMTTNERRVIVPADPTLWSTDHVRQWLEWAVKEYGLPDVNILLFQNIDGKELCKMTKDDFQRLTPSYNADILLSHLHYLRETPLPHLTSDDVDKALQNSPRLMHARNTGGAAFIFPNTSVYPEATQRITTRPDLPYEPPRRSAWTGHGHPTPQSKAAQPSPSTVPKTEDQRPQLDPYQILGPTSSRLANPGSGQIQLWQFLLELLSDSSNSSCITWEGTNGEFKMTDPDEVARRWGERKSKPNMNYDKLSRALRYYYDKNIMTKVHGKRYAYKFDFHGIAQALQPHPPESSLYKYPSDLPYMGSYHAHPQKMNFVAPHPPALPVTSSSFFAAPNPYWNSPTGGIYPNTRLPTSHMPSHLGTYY
The note with it: protein: recombinant; tags: N-terminal GST; dsDNA, one strand shown. The method, boiled down:
as §1

The next assay addresses ELF1 (Homo sapiens, UniProt P32519 1-619). The note with it: protein: recombinant; tags: N-terminal GST; dsDNA, one strand shown. The method, boiled down:
as §1

A further assay addresses T5, EHF (Homo sapiens, UniProt Q9NZC4 1-300).
T5 sequence: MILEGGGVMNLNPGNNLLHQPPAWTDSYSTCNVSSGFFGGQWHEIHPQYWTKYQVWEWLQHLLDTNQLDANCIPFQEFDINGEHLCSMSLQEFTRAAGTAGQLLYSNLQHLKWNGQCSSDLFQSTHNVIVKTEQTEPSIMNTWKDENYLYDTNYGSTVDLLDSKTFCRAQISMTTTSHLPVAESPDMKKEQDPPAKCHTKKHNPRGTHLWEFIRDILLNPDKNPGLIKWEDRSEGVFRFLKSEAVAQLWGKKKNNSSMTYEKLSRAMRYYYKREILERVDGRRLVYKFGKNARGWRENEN
As to conditions: protein: recombinant; tags: N-terminal GST; dsDNA, one strand shown. A digest of the protocol: as §1

The target in a further assay is SPI1 (Homo sapiens, UniProt P17947 1-270). The note with it: protein: recombinant; tags: N-terminal GST; dsDNA, one strand shown. A digest of the protocol:
as §1

For another assay, the target named is SPIB (Homo sapiens, UniProt Q01892 1-262). As to conditions: protein: recombinant; tags: N-terminal GST; dsDNA, one strand shown. A digest of the protocol:
as §1

Another assay concerns the target T6, ELK3 (Homo sapiens, UniProt P41970 1-407).
T6 sequence: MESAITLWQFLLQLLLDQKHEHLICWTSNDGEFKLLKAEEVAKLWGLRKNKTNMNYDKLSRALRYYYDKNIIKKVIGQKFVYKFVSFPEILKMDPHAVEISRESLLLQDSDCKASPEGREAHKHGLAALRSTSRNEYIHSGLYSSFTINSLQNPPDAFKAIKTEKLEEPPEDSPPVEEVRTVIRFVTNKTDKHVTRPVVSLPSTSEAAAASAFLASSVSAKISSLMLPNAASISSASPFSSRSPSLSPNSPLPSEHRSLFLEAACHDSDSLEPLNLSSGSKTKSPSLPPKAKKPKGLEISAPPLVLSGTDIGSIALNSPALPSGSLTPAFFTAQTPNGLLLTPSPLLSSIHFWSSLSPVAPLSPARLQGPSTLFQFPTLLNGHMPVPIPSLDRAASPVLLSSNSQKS
The note with it: protein: recombinant; tags: N-terminal GST; dsDNA, one strand shown. A digest of the protocol: as §1

Another assay deals with T7, FEV (Homo sapiens, UniProt Q99581 1-238).
T7 sequence: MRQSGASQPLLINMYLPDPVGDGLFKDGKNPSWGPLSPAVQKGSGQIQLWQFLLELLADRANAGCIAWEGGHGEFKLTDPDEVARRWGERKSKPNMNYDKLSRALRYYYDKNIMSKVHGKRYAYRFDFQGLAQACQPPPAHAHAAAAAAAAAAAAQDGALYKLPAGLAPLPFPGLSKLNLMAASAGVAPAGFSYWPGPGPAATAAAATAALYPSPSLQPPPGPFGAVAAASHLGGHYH
The note with it: protein: recombinant; tags: N-terminal GST; dsDNA, one strand shown. A digest of the protocol: as §1

A further assay addresses ETV5 (Homo sapiens, UniProt P41161 1-510). As to conditions: protein: recombinant; tags: N-terminal GST; dsDNA, one strand shown. A digest of the protocol: as §1
In the next assay the target is HSF1 (Homo sapiens, UniProt Q00613 1-529). As to conditions: protein: recombinant; tags: N-terminal GST; chain copies: 3; dsDNA, one strand shown. A digest of the protocol:
as §1

Another assay concerns the target T8, SPIC (Homo sapiens, UniProt Q8N5J4 1-248).
T8 sequence: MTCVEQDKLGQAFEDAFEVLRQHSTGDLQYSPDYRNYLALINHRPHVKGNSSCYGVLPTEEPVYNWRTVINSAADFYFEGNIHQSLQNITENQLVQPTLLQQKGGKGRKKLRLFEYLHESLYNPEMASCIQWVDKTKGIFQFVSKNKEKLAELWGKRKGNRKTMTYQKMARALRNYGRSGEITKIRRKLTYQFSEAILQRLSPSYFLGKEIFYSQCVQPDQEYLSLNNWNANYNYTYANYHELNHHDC
As to conditions: protein: recombinant; tags: N-terminal GST; dsDNA, one strand shown. The method, boiled down:
as §1

The target in the next assay is ELF4 (Homo sapiens, UniProt Q99607 1-663). The note with it: protein: recombinant; tags: N-terminal GST; dsDNA, one strand shown. The method, boiled down:
as §1

The next assay concerns the target T9, ELK4 (Homo sapiens, UniProt P28324-2 1-405).
T9 sequence: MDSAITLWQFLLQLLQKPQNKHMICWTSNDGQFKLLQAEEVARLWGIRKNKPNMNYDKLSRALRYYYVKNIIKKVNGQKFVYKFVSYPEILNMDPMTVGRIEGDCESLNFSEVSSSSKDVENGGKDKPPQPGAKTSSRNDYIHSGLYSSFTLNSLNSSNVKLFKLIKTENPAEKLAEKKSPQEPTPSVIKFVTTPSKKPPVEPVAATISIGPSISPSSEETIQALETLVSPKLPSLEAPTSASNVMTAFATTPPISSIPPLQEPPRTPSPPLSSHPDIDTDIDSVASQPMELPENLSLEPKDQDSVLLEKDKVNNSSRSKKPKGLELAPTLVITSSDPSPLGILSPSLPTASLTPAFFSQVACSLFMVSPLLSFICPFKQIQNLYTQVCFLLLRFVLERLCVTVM
The note with it: protein: recombinant; tags: N-terminal GST; dsDNA, one strand shown. A digest of the protocol: as §1

Another assay has as its target T10, ETV2 (Homo sapiens, UniProt O00321 1-342).
T10 sequence: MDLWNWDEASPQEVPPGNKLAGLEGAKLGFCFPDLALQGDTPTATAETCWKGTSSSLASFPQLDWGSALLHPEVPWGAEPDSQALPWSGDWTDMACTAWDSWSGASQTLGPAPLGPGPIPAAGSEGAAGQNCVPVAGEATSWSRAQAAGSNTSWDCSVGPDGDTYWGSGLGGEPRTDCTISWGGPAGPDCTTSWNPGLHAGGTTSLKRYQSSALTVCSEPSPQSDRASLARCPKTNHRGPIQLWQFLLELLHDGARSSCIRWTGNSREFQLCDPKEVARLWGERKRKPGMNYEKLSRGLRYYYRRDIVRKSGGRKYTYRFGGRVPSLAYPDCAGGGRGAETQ
The note with it: protein: recombinant; tags: N-terminal GST; dsDNA, one strand shown. A digest of the protocol: as §1

In another assay the target is T11, ELF3 (Homo sapiens, UniProt P78545 1-371).
T11 sequence: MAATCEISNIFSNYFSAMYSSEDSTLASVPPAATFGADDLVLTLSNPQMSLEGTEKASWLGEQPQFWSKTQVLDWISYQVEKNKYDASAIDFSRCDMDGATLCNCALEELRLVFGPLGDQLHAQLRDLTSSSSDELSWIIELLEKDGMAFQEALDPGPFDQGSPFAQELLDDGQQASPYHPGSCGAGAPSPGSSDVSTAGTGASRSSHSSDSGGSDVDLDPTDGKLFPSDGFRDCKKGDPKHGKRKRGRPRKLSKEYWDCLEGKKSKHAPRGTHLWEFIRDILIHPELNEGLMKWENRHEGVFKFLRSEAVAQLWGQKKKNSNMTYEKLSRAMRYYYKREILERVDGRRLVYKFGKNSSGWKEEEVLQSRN
As to conditions: protein: recombinant; tags: N-terminal GST; dsDNA, one strand shown. The method, boiled down: as §1

The next assay concerns the target CRX (Homo sapiens, UniProt O43186 1-299). As to conditions: protein: recombinant; tags: N-terminal GST; dsDNA, one strand shown. A digest of the protocol:
as §1

In a further assay the target is ETV1 (Homo sapiens, UniProt P50549 1-477). As to conditions: protein: recombinant; tags: N-terminal GST; dsDNA, one strand shown. A digest of the protocol: as §1
ETV1, sequence (P50549 whole entry): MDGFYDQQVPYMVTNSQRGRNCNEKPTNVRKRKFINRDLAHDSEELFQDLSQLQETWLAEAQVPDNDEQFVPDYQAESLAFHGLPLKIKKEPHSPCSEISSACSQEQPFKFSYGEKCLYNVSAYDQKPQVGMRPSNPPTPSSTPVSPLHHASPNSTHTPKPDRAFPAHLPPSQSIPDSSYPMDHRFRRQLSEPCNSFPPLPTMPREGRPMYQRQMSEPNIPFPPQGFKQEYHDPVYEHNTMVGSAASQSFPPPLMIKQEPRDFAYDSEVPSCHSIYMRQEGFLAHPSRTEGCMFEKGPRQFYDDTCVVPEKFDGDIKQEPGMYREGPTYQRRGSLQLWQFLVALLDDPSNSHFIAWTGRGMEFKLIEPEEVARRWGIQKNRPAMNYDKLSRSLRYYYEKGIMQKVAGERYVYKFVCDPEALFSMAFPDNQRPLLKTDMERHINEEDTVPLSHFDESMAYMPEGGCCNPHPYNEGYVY

CRX, sequence (O43186 whole entry): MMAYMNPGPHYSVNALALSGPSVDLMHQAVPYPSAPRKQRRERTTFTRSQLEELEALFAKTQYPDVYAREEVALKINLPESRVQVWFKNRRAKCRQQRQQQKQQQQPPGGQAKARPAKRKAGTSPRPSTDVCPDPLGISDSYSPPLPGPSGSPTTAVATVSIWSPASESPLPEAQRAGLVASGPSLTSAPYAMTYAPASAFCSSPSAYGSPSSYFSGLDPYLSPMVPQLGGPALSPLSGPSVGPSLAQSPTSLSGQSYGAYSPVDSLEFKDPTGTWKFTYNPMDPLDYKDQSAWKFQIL
ELF1, sequence (P32519 whole entry): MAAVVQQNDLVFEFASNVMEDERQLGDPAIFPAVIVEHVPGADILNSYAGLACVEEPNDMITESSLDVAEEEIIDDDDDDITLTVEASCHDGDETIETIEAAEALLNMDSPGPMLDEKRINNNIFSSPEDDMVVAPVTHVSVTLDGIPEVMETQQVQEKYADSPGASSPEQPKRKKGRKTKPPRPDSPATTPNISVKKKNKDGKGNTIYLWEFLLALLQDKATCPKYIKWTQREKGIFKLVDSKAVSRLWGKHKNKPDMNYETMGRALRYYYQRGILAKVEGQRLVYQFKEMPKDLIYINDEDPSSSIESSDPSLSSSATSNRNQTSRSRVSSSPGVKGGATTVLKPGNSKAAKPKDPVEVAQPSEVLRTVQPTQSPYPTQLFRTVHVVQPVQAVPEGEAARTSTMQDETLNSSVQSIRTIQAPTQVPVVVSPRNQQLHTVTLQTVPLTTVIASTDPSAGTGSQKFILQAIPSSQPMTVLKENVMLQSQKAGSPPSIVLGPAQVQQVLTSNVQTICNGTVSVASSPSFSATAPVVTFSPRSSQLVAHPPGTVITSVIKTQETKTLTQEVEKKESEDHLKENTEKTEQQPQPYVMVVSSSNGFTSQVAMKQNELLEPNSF
ELF4, sequence (Q99607 whole entry): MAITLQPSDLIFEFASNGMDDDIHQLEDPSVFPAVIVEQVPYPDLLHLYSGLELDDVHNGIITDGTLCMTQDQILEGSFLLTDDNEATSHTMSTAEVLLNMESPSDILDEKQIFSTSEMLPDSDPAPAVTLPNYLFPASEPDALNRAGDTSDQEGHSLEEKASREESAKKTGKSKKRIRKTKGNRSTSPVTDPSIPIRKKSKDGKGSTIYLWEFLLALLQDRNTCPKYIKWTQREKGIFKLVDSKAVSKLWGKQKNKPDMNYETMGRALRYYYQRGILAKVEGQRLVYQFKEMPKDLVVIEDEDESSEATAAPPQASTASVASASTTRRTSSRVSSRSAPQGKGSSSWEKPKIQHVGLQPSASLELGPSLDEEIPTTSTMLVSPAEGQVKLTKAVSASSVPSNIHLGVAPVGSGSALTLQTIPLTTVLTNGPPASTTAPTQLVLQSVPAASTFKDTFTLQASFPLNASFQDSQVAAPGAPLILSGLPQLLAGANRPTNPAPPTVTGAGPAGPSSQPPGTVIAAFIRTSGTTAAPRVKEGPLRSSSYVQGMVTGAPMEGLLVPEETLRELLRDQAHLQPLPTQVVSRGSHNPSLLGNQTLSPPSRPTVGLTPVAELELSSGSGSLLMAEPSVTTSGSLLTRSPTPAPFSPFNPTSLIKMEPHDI
SPIB, sequence (Q01892 whole entry): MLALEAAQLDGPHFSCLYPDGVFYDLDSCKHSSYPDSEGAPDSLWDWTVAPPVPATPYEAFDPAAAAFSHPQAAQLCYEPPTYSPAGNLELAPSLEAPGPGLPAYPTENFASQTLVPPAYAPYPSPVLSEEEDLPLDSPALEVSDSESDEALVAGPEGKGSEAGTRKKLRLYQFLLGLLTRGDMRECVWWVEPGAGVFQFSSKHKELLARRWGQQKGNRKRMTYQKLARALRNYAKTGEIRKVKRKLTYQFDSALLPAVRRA
ETV5, sequence (P41161 whole entry): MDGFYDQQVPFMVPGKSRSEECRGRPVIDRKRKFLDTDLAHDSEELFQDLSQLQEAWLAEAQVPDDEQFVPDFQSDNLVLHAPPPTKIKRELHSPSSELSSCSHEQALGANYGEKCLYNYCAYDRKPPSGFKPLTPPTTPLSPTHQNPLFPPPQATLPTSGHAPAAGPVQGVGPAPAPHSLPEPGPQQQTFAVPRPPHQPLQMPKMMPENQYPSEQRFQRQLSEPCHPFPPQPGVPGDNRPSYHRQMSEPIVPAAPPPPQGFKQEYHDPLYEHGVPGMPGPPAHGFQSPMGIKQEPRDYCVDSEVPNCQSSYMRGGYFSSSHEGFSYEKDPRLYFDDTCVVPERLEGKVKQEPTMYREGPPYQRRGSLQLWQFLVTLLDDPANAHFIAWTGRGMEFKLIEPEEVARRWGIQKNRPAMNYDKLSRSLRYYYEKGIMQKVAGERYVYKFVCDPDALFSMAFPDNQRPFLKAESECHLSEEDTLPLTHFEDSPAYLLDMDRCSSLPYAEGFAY
HSF1, sequence (Q00613 whole entry): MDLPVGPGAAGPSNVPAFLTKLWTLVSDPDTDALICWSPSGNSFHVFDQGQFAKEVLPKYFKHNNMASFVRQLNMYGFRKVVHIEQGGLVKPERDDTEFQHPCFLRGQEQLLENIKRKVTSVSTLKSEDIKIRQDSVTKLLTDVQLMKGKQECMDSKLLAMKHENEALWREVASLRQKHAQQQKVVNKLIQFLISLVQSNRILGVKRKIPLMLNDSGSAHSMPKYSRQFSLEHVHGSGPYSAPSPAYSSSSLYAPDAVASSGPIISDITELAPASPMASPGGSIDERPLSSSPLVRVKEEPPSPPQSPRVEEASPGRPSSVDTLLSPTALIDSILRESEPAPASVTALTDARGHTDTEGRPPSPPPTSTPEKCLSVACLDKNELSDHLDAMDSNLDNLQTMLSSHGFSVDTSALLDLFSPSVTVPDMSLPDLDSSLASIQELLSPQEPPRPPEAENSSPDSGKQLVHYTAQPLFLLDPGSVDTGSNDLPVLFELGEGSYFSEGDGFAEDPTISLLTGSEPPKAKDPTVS

In the case of AAAAAA, the binding signal in the assay with FLI1 was 1.29 fold enrichment (6-mer frequency, TF over GST control); in the assay with ELK1 it was 1.28 fold enrichment (6-mer frequency, TF over GST control); with GABPA, 1.3 fold enrichment (6-mer frequency, TF over GST control); in the assay with ERG, 1.2 fold enrichment (6-mer frequency, TF over GST control); in the assay with ELF1, 1.32 fold enrichment (6-mer frequency, TF over GST control); with EHF, 1.45 fold enrichment (6-mer frequency, TF over GST control). In addition, the binding signal with SPI1 was 1.52 fold enrichment (6-mer frequency, TF over GST control); in the assay with SPIB it was 1.4 fold enrichment (6-mer frequency, TF over GST control); with ELK3, 1.41 fold enrichment (6-mer frequency, TF over GST control); with FEV it was 1.37 fold enrichment (6-mer frequency, TF over GST control); with ETV5, 1.35 fold enrichment (6-mer frequency, TF over GST control); in the assay with HSF1 it was 1.41 fold enrichment (6-mer frequency, TF over GST control). The binding signal in the assay with SPIC was 1.29 fold enrichment (6-mer frequency, TF over GST control); with ELF4, 1.37 fold enrichment (6-mer frequency, TF over GST control); in the assay with ELK4 it was 1.23 fold enrichment (6-mer frequency, TF over GST control); with ETV2, 1.35 fold enrichment (6-mer frequency, TF over GST control); with ELF3, 1.26 fold enrichment (6-mer frequency, TF over GST control); with CRX, 1.22 fold enrichment (6-mer frequency, TF over GST control). Moreover, the binding signal in the assay with ETV1 is 1.27 fold enrichment (6-mer frequency, TF over GST control).

The record behind these values is article PMC7862700, “An all-to-all approach to the identification of sequence-specific readers for epigenetic DNA modifications on cytosine”.
